This is part of a sample that, as a whole, favours compounds with a hit. Of some 83,000 tested, about 20% had one in any assay.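 Percent growth is the endpoint: 0 to 100 indicates growth inhibition (40 means 60% inhibition), 0 means no net growth, and negative values indicate cell death.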 Unmarked numbers belong to inactive results. Calls of active or inactive are those of the source.
Test system: SK-MEL-28 melanoma
Assay: NCI-60 one-dose screen, 48 h (100 = growth as untreated, 0 = no growth, -100 = all killed)
Conditions: 10 µM unless noted
Description: Growth inhibition of the SK-MEL-28 human tumor cell line is measured as a screen for anti-cancer activity. Cells are grown in 96 well plates and exposed to the test compound for 48 hours. Compounds are tested at a single concentration, which is 10^-5 M for most compounds. The reported endpoint is percent growth (GI% or GIPRCNT), where numbers from 0 - 100% represent growth inhibition, and numbers from -100% - 0 represent cell death. For example, a value of 40 represents 60% growth inhibition. A value of 0 means no net growth occurred over the course of the experiment. A value of -40 indicates 40% of cells at the beginning of the experiment died by the end of the experiment. A value of -100 means all cells are dead at the end of the experiment.
NCI-60 Human Tumor Cell Lines Screen was performed using the standard one-dose NCI protocol, which is described in more detail at https://dtp.cancer.gov/discovery_development/nci-60/default.htm.
Compounds with GIPRCNT values below 10 were considered active. Activity score was based on GIPRCNT using the following formula: […]
Score is 0 for GIPRCNT values of 100 or above, 50 for GIPRCNT values of 0, and 100 for GIPRCNT values of -100.

| SMILES | growth |
| --- | --- |
| CCCCCCN1CSC(=S)N(CCCCCC)C1 | 102% |
| Nc1cccc(-c2nc3sccn3c2-c2ccnc(NCCCNS(=O)(=O)c3cccc4ccccc34)n2)c1 | 64.5% |
| O=C(O)/C=C/C(=O)c1ccc(Cl)cc1 | 115% |
| CCn1c2ccccc2c2cc(NC(=O)Nc3ccc([N+](=O)[O-])cc3C)ccc21 | 67.2% |
| C=C1C(=O)O[C@H]2[C@H]1CC/C(Cn1cc(CNC(=O)c3cc4ccccc4[nH]3)nn1)=C\CC[C@@]1(C)O[C@@H]21 | 54.4% |
| O=c1[nH]c(Nc2ccc(S(=O)(=O)O)cc2)nc2nc(Nc3ccc(NC(=S)Nc4ccccc4)cc3)nc(-c3ccc(O)cc3O)c12 | 112% |
| COc1cc(/C=N\NC(=O)CN2CCN(c3cc4c(cc3F)c(=O)c(C(=O)N/N=C/c3cc(OC)c(OC)c(OC)c3)cn4C3CC3)CC2)cc(OC)c1OC | -11.6% (active) |
| COc1ccc(-c2c(N)n[nH]c2-c2cc(OC)c(OC)c(OC)c2)cc1 | 50.4% |
| C=C[C@@H]1C[C@@H]2Cc3c(C)cc(C)cc3N1O2 | 101% |
| O=S(=O)(CC(O)(c1ccccc1)c1ccccc1)CC(O)(c1ccccc1)c1ccccc1 | 86% |
| COc1cc(C2C3=C(COC3=O)Nc3cc4c(cc32)OCO4)cc2c1OCO2 (stereo not given) | 65.3% |
| O=S(=O)(NCCNc1nccc(-c2c(-c3ccc(F)cc3)nc3sccn23)n1)c1ccc(F)cc1 | 87.6% |
| O=C(C1=Cc2cc3ccccc3n2Cc2cnnn21)c1ccccc1 | 64.8% |
| O=c1cc/c(=N\Nc2ccccc2)c(=O)/c1=N/Nc1ccccc1 | 103% |
| CCN(CC)CCC(CNc1ccnc2cc(Cl)ccc12)c1ccccc1 (stereo not given) | -99.9% (active) |
| CC(=O)Oc1cccc(S(=O)(=O)n2cc(C(=O)C(=O)Nc3ccncc3)c3ccccc32)c1 | 104% |
| O=C(CN1CCN(c2cc3c(cc2F)c(=O)c(C(=O)N/N=C/c2ccccc2O)cn3C2CC2)CC1)N/N=C\c1ccccc1O | 20.7% |
| O=C(NNC(=S)Nc1ccccc1)c1cc2ccc1CCc1ccc(cc1)CC2 | 73.5% |
| CCCCCCCC[C@@H](O)CC(=O)N[C@@H](CC(N)=O)C(=O)N[C@@H](CCC(N)=O)C(=O)N[C@@H](CC(=O)c1cc(C)cc(O)c1C(=O)c1c(O)cccc1O)CC(C)C | 28.5% |
| O=C(NNC(=O)N1c2ccccc2C=Cc2ccccc21)c1ccc2ccccc2c1 | 98.4% |

| SMILES | growth |
| --- | --- |
| CCN(CC)CCOc1ccc(Cl)c(C)c1 | 107% |
| COc1cc(NC(N)=NCCC(C)(C)Oc2ccc(C(F)(F)F)cc2)ncc1C#N | -79.2% (active) |
| CC(=O)Oc1csc(N(C(C)=O)c2cccc(C(F)(F)F)c2)n1 | 103% |
| CCOC(=O)C1=C(C)NC(C)=C(C(=O)OCC)C1(C)C | 102% |
| FC(F)(F)c1ccccc1-c1cn2c(ccc3ccccc32)n1 | 81.8% |
| Cc1ccc2nc(-c3cc4c([nH]c5ccccc54)c(-c4ccc(F)c(F)c4)n3)[nH]c2c1 | 101% |
| CCN1CCN(c2nc(NNC(=O)c3ccccc3)nc(N3CCN(C(c4ccccc4)c4ccccc4)CC3)n2)CC1 | 82.9% |
| C=C[C@@H]1C[C@@H]2Cc3cc(F)ccc3N1O2 | 115% |
| COc1ccc(/C(C#N)=C/c2cc(OC)c(OC)c(OC)c2)cc1 | 52.1% |
| COc1ccc(S(=O)(=O)n2cc(C(=O)C(=O)Nc3ccncc3)c3ccccc32)cc1F | 92.2% |
| COc1ccc(/C=C(\C#N)c2cc(OC)c3c(c2)OCO3)cc1 | 67.8% |
| C=C1C(=O)O[C@H]2[C@H]1CC/C(Cn1cc(CNC(=O)/C=C/c3c[nH]c4ccccc34)nn1)=C\CC[C@@]1(C)O[C@@H]21 | 91.7% |
| COc1ccc(Nc2[nH]n3c(=O)cc(C)nc3c2C(N)=O)c(OC)c1 | 109% |
| c1coc(CNc2ccnc(Nc3ccc(OCCN4CCCCC4)cc3)n2)c1 | 107% |
| Fc1ccccc1-c1nc(-c2nc3cc(Cl)c(Cl)cc3[nH]2)c2ccccn12 | 83.9% |
| CCO/C=N/C1=C(C#N)C(c2ccc(Cl)cc2)c2c(c3ccc(C)cc3[nH]c2=O)O1 (stereo not given) | 101% |
| Cc1cc(N/N=C/c2nc(-c3ccc(Br)cc3)oc2C)c2cc(Br)ccc2n1 | 24.7% |
| O=C(CSc1nc2ccccc2[nH]1)c1ccc(N2CCOCC2)cc1 | 114% |
| COc1cc(/C=C/C(=O)c2c(C)nc3ccccc3c2C)ccc1OCCCCOc1cc2c(cc1OC)C(=O)N1CCC[C@H]1C=N2 | -85.5% (active) |
| c1ccc(Nc2nc(Nc3ccccc3)nc(Nc3ccccc3)n2)cc1 | 79% |

Source: PubChem BioAssay (NCI)
